Laboratory results: PubChem BioAssay (NCI)
This is part of a sample that, as a whole, favours compounds with a hit. Of some 83,000 tested, about 20% had one in any assay.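 Percent growth is the endpoint: 0 to 100 indicates growth inhibition (40 means 60% inhibition), 0 means no net growth, and negative values indicate cell death.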 Unmarked numbers belong to inactive results. The source made the active and inactive calls. Rule for the calls: active = growth percent below 10; inactive = the rest.

These molecules were tested on M14 melanoma (assay: NCI-60 one-dose screen, 48 h (100 = growth as untreated, 0 = no growth, -100 = all killed)). Details: 10 µM unless noted.
COC(=O)c1sccc1-c1cc(O)c(C(=O)Nc2ccccc2)s1 showed a growth of 93.3%.
For O=C(C1=Cc2cc3ccccc3n2Cc2cnnn21)c1ccc(F)cc1, the growth was 107%.
Cc1cccc(N2C(=O)/C(=C/C(Cl)=C/c3ccc([N+](=O)[O-])cc3)SC2=S)c1C was tested, and the growth was 22.5%.
CS(=O)/C(C#N)=C\C=C\c1cccc(Cl)c1 (stereo not given) was tested, and the growth was -3.44% (active).
In the case of CCOC(=O)/C=C1\S/C(=N\Nc2cc(=O)[nH]c3ccc(Br)cc23)N(c2ccccc2)C1=O, the growth is reported as 89.5%.
Work on Cc1ccc2nc(-c3ccc(C(=O)N/N=C/c4ccc([N+](=O)[O-])cc4)cc3)[nH]c2c1 yielded a growth of 102%.
For COc1ccc(/C=C/C(c2cc(OC)c(OC)c(OC)c2)n2cncn2)cc1O (stereo not given), the growth was -12.3% (active).
Work on CCCCCCCCCCCCCCCCCCOc1ccccc1CC(=O)NCC[N+](C)(C)C yielded a growth of 33.7%.
Work on CCOC(=O)c1c(C)nc2ccccc2c1/C=C/c1ccc(F)cc1 yielded a growth of 86.5%.
With N#Cc1c(-c2ccccc2)cc(-c2ccccc2)n(CCCCC(=O)NO)c1=O the growth was 19.1%.
Molecule COc1cc(Cc2cc(OC)c(O)c(OC)c2)cc(OC)c1O has a growth of 75.3%.
With COc1cc(/C=C/c2cc(/C=C/c3ccc(O)c(OC)c3)n(C(=O)Nc3ccc(Cl)cc3)n2)ccc1O the growth was 4.04% (active).
For NS(=O)(=O)c1ccc(C(=O)NN2C(=O)c3ccccc3C2=O)cc1, the growth was 104%.
For CS(=O)(=O)c1ccc(-c2nc3ccccc3n2CC(=O)N/N=C/c2ccccc2)cc1, the growth was 90.4%.
With CCn1cc(C(=O)N/N=C/c2cccc(F)c2)c(=O)c2cc(F)c(N3CCNC(C)C3)c(F)c21 (stereo not given) the growth was -7.07% (active).
CCCC(=O)NC(c1ccc2c(c1)OCO2)c1cc(Cl)c2cccnc2c1O (stereo not given) was tested, and the growth was 26.3%.
O=C(c1cccc(N2CCOCC2)n1)c1c[nH]c2ccccc12 showed a growth of 94.8%.
Molecule Cc1cc(C(=O)CCCC(=O)c2cc(C)c(O)c(C)c2)cc(C)c1O has a growth of 98.6%.
O=C(/C=C/c1ccccc1)c1cccc2ccccc12 showed a growth of 86.7%.
CNC(=O)c1cc(Oc2ccc3c(c2)sc2nc(-c4ccc(NC(=O)[C@@H](NC(=O)OC)C(C)C)cc4)cn23)ccn1 was tested, and the growth was 64.1%.
FC(F)(F)c1[nH]ncc1-c1nc2ccc3[nH]ncc3c2c2c1CCCC2 showed a growth of 12.5%.
For COC(=O)c1ccc2c(c1)c1c(C)c3cnccc3c(C)c1n2C, the growth was -88.6% (active).
Work on CC1=C2[C@@H](CC1)[C@]1(C)O[C@@](C3CCNCC3)(C[C@H]1OC(=O)CO)[C@H]2OC(=O)/C=C/c1ccccc1 yielded a growth of 83.6%.
CCOC(=O)CC1CSC(N/N=C/c2ccc(F)c(Br)c2)=N1 (stereo not given) was tested, and the growth was 102%.
With O=C1/C(=C/c2cccc(Br)c2)COc2ccc(O)cc21 the growth was 76.5%.
Molecule O=C(Cn1nc(-c2cccc3ccccc23)ccc1=O)NCc1cccc(Cl)c1 has a growth of 34% [50 µM].
COc1cc(O)c2c(=O)c3c(CC=C(C)C)cc(OC)c(O)c3oc2c1 was tested, and the growth was 15.6%.
Nc1ccc(Br)cc1C(F)(F)F was tested, and the growth was 106%.
O=C(Nc1ccc(Oc2cccc(Cl)c2)c(Cl)c1)c1cccnn1 gave a growth of 92.8%.
In the case of COc1cccc(-c2cn3nc(-c4cn(C)c5ccccc45)sc3n2)c1, the growth is reported as 84.3%.
With c1ccc(-c2c(-c3ccccc3)[n+](Cc3ccc4ccccc4c3)cn2Cc2ccc3ccccc3c2)cc1 the growth was -85.8% (active).
With COc1ccc(C2[C@@H](c3ccccc3)C(=O)N2c2cc(OC)c(OC)c(OC)c2)cc1F (stereo not given in full) the growth was 4.59% (active).
CC(C)CCC[C@@H](C)[C@H]1CC[C@H]2[C@@H]3CC=C4c5sc(Nc6cc(C(F)(F)F)cc(C(F)(F)F)c6)nc5CC[C@]4(C)[C@H]3CC[C@]12C showed a growth of 98.6%.
Molecule Nc1cc(C(=O)O)cc(-n2c(O)c(C=C3N=c4ccccc4=N3)sc2=S)c1 has a growth of 97.9%.
COc1cccc(CNc2c3ccccc3nc3ccccc23)c1OC was tested, and the growth was 34.5%.
Molecule Clc1ccc(Nc2ncc(Cc3cccc(Cl)c3Cl)s2)cc1 has a growth of 103%.
Molecule CCOC(=O)c1cnn(CC(C)O)c1NC(=O)NCc1cccc(F)c1 (stereo not given) has a growth of 83.2%.
With C=C1C(=O)O[C@@H]2C3C(=C(C)CC[C@@H]12)CC1O[C@]13C (stereo not given in full) the growth was 65.5% [6.75 µM].
In the case of CCOC(=O)C1=C(c2ccccc2)N=C2N(c3ccccc3)N=C(C(C)=O)N2C1c1ccc(F)cc1 (stereo not given), the growth is reported as 101%.
CCCOC(=O)Nc1nc2ccc(SCC)cc2s1 was tested, and the growth was 46.5%.
